Active and inactive are the calls of the source.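 How the source made its calls, unless noted: active means compound that reduces growth-factor-driven endothelial tube area in a mixed cell culture, no cutoff stated; inactive means the rest.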
Assays:
[1] = Wnt pathway potentiators raising nuclear beta-catenin – imaging, WNT3A-conditioned medium, mouse C2C12, NPC library, primary screen (AID 1117326; in the data active means nuclear beta-catenin stimulation mostly above about 4.2%, no sharp cut-off; inactive means mostly below about 10%; further: reference of the scale not given here); conditions: stronger effect = higher value
[2] = stimulators of insulin release from INS-1E, primary screen, cell-based, 5 mM glucose, NPC library (AID 1117329;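 active means compound raises insulin release from rat beta cells at 5 mM glucose, no numeric limit stated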; further: reference of the scale not given here); conditions: rat INS-1E insulin secretion, at 10 µM, stronger effect = higher value
[3] = growth inhibition of GSK3B-pretreated HCT116 cells – cell-based, CellTiter-Glo, 0.2 to 20 µM (AID 1117336;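 active means compounds lowering colon cancer cell viability after pretreatment blocking the GSK3B kinase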); conditions: HCT116 viability after GSK3B inhibitor, at 20 µM, stronger effect = higher value
[4] = inhibition of endothelial tube formation, primary screen, imaging, VEGF stimulated, CD31 staining, tube area, NPC library (AID 1117340); conditions: VEGF-stimulated ADSC/ECFC co-culture, at 10 µM, stronger effect = higher value
[5] = GLP1 release stimulators, primary, NCI-H716, NPC library (AID 1117341;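 active means compound raises GLP1 secretion from the human gut endocrine cells, with no numeric limit stated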; further: reference of the scale not given here); conditions: NCI-H716 cells, at 10 µM, stronger effect = higher value
[6] = HCT116 colon cancer cell growth inhibition, primary screen, CellTiter-Glo luminescence, NPC library (AID 1117342;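 active means compounds that lower survival of HCT116 colon cancer cells in the luminescence readout, no numeric limit stated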); conditions: at 20 µM (top of the series)
[7] = reduced SW480 viability measured with CellTiter-Glo, NPC library, primary (AID 1117343;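 active means compounds that lower viability of the colon cancer cells in the luminescence readout, with no numeric limit stated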); conditions: CellTiter-Glo luminescence; at 20 µM (top of the series)
[8] = NPC library primary testing for decreased DLD-1 cell viability via CellTiter-Glo (AID 1117346;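 active means compounds that lower survival of DLD-1 colon cancer cells in the luminescence readout, no cutoff given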); conditions: DLD-1 viability, CellTiter-Glo luminescence; at 20 µM (top of the series)

SMILES	nuclear beta-catenin stimulation ([1]; at 10 µM)	nuclear beta-catenin stimulation ([1]; stimulation, at 2 µM) [%]	insulin secretion stimulation [2]	viability decrease [3]	tube area decrease [4]	GLP1 secretion stimulation [5]	inhibition of viability [6]	viability decrease (inhibition) [7]	viability decrease (inhibition) [8]
CC1CN(c2cc3c(cc2F)c(=O)c(C(=O)O)cn3-c2ccc(F)cc2F)CCN1 (configuration not stated)	-0.4% (inactive)	0	2.1% (inactive)	8.7% (inactive)	5.5% (inactive)	-0.9% (inactive)	10.7% (inactive)	16.6% (inactive)	-0.2% (inactive)
O=C(O)c1cc(O)c2c(c1)[O][Bi][O]2	-2.2% (inactive)	1	-0.6% (inactive)	-0.3% (inactive)	11.1% (inactive)	-0.5% (inactive)	4.4% (inactive)	26.3% (inactive)	0.3% (inactive)
O=C(CO)[C@@H](O)[C@H](O)[C@@H](O)C(=O)O	-2.6% (inactive)	-0.9	0.7% (inactive)	-2.4% (inactive)	-0.1% (inactive)	-5.4% (inactive)	2.2% (inactive)	0.3% (inactive)	-3.1% (inactive)
CCN(CC)CCN	0.4% (inactive)	-1.7	1.7% (inactive)	-6% (inactive)	5.8% (inactive)	-1% (inactive)	-0.4% (inactive)	1.2% (inactive)	-10.7% (inactive)
COc1ccc(/C(C)=C/C(=O)O)c(OC)c1	1.2% (inactive)	0.1	-0.4% (inactive)	10.1% (inactive)	-9.3% (inactive)	1.3% (inactive)	-0.3% (inactive)	-19.9% (inactive)	-10.1% (inactive)
CCCc1ncc(C(=O)O)s1	-1.1% (inactive)	-1.2	4.2% (inactive)	-8.2% (inactive)	9.7% (inactive)	-5.4% (inactive)	5.1% (inactive)	2.1% (inactive)	-6.8% (inactive)
CC(=O)O[C@@H]1CC2C3CCc4cc(OC(=O)c5ccccc5)ccc4C3CCC2(C)[C@H]1OC(C)=O (some centres not stated)	0.7% (inactive)	1.1	0.5% (inactive)	-39.7% (inactive)	27.8% (inactive)	2.1% (inactive)	0.9% (inactive)	47% (inactive)	-13.5% (inactive)
CCC(C(=O)O)c1ccc(N2Cc3ccccc3C2=O)cc1 (configuration not stated)	0.8% (inactive)	-0.1	1.25% (inactive)	15.4% (inactive)	-24.8% (inactive)	1% (inactive)	-4.3% (inactive)	-8.7% (inactive)	-10% (inactive)
CC(C)(C)CC(C)(C)c1ccc(O)c(-n2nc3ccccc3n2)c1	1.5% (inactive)	1.1	-1% (inactive)	13.1% (inactive)	23.9% (inactive)	-1.5% (inactive)	-8.9% (inactive)	82.6% (active)	22.1% (inactive)
COc1cc(/C=C/C(=O)O[C@H]2CC[C@]34C[C@]35CC[C@]3(C)[C@@H]([C@H](C)CCC=C(C)C)CC[C@@]3(C)[C@@H]5CC[C@H]4C2(C)C)ccc1O	-1.5% (inactive)	-1.7	7.6% (inactive)	2.6% (inactive)	-12.4% (inactive)	0.5% (inactive)	10% (inactive)	-10.1% (inactive)	-6.9% (inactive)
CCCCCCCCCCOCC(O)CN (configuration not stated)	49.7% (active)	-0.2	4.5% (inactive)	91.1% (active)	65% (active)	-3.3% (inactive)	84.7% (active)	102% (active)	98.4% (active)
c1ccc(-c2nc[nH]c2-c2ccccc2)cc1	0.2% (inactive)	2.7	-1.3% (inactive)	-7.1% (inactive)	12.1% (inactive)	3.1% (inactive)	-17.5% (inactive)	55% (active)	-0.05% (inactive)
CC(NC(CCc1ccccc1)C(=O)O)C(=O)N1C(=O)N(C)CC1C(=O)O (configuration not stated)	-1.2% (inactive)	1.8	5.3% (inactive)	-39.7% (inactive)	6% (inactive)	-5.4% (inactive)	2.8% (inactive)	4.5% (inactive)	-6% (inactive)
CCCC(=O)O[C@]1(C(=O)COC(=O)CC)CC[C@H]2[C@@H]3CCC4=CC(=O)CC[C@]4(C)[C@H]3[C@@H](O)C[C@@]21C	-0.4% (inactive)	-2.3	0.8% (inactive)	-8.8% (inactive)	-9% (inactive)	1.9% (inactive)	6.6% (inactive)	-5.5% (inactive)	-2% (inactive)
N#C/C(=C1/SC[C@@H](c2ccc(Cl)cc2Cl)S1)n1ccnc1	0.7% (inactive)	2.8	2.35% (inactive)	88% (active)	23.8% (inactive)	-1.8% (inactive)	101% (active)	116% (active)	84.3% (active)
CCCOC(=O)c1cc(O)c(O)c(O)c1	4.2% (inactive)	1.9	-1.6% (inactive)	43.1% (inactive)	71.3% (active)	-2.1% (inactive)	35.1% (inactive)	78.3% (active)	58.4% (active)
Cc1ccc(-c2ccccc2C#N)cc1	1.4% (inactive)	6.2	0.25% (inactive)	3.2% (inactive)	-5.1% (inactive)	2.4% (inactive)	-1.3% (inactive)	-24.5% (inactive)	-11% (inactive)
C/C(=N/NC(=O)c1ccncc1)C(=O)O	-0.8% (inactive)	-0.3	-0.8% (inactive)	-23.6% (inactive)	-6.8% (inactive)	-2.8% (inactive)	-1.23% (inactive)	17.4% (inactive)	4.2% (inactive)
